# Test results from PubChem BioAssay (NCATS).
# Inconclusive results are not listed. Where a call stands in place of a potency, no number is given. Calls of active or inactive are those of the source.
# Key:
# [1] = biological target: Glucocorticoid receptor (Homo sapiens) (UniProt P04150); assay: qHTS assay for small molecule antagonists of glucocorticoid receptor signaling (AID 588533; active means well fitted inhibition curve with a large enough effect in the signal ratio, with a control signal flat, not every such curve was filed as active; the % refers to the signal ratio;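 further: cells stimulated with 2 nM dexamethasone as agonist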)
# Chain of Glucocorticoid receptor (Homo sapiens) (P04150 whole entry, looked up): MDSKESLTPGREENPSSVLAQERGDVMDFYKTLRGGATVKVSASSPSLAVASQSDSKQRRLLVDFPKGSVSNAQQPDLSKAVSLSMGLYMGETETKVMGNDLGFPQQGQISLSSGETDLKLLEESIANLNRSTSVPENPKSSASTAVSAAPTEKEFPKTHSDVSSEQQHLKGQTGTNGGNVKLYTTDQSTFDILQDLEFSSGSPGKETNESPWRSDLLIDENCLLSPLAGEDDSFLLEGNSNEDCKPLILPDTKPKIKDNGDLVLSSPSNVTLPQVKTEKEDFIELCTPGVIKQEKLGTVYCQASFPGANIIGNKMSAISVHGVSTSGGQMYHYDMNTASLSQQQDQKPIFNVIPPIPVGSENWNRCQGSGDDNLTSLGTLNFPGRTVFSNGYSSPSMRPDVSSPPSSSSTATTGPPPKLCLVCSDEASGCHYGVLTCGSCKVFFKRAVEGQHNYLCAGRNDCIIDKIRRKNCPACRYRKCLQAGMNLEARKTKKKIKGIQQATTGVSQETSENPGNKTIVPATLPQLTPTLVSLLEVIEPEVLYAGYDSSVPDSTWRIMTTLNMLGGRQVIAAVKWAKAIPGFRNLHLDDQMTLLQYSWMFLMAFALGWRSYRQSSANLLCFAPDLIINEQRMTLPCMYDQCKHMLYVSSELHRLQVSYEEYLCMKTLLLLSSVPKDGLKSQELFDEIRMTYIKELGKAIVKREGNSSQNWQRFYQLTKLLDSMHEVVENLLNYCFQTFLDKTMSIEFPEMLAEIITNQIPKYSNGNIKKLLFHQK
# Outline: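 Antagonist-mode qHTS: compound titrations added to GRE-bla HeLa cells, then dexamethasone 2 nM final; 18 h, 37 C. CCF4 FRET fluorescence normalized to dexamethasone and DMSO; IC50 from Hill fit.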
# [2] = qHTS assay for small molecule antagonists of peroxisome proliferator-activated receptor delta signaling (AID 588535; active means well fitted inhibition curve with a large enough effect in the signal ratio, with a control signal flat, not every such curve was filed as active; the % refers to the signal ratio;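 on max response: cells co-treated with a PPAR-delta agonist as stimulator during compound exposure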); settings: HEK293T PPARd-UAS-bla, beta-lactamase FRET ratio, 18 h; 460 nm channel
# Outline: (§1)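 Beta-lactamase reporter read-out (405 nm excitation, 460/530 nm emission) after CCF4 loading for 2 hrs at RT. HEK293T PPAR-delta-UAS-bla cells, 2% charcoal/dextran FBS, compounds for 18 hrs at 37 C. Hill fit gave IC50 and efficacy.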
# [3] = biological target: Peroxisome proliferator-activated receptor delta (Homo sapiens) (UniProt Q03181); assay: as above
# Chain of Peroxisome proliferator-activated receptor delta (Homo sapiens) (Q03181 whole entry, looked up): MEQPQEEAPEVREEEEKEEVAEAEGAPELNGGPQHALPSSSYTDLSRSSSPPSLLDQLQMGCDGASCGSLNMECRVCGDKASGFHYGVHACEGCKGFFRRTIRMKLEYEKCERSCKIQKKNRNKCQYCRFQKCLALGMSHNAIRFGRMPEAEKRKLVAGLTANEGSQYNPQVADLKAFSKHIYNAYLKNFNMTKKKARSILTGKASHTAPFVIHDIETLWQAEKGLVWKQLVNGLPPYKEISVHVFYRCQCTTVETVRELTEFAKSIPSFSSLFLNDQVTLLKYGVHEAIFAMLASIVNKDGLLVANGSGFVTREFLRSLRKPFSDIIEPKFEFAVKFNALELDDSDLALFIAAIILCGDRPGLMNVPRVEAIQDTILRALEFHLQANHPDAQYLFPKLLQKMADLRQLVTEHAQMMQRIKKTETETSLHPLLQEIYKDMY
# Outline: as §1
Compound,Potency [1],max response [2],outcome [3]
CCCC(C)(COC(N)=O)COC(N)=O,inactive,-25.1%,inactive
Nc1ccccc1,inactive,1.43%,inactive
Oc1ccc(Cl)cc1,,-18.6%,inactive
O=C1c2ccccc2C(=O)c2ccccc21,,36.9%,inactive
